Screening results: PubChem BioAssay, National Center for Advancing Translational Sciences (NCATS)
Pf growth 48h: P. falciparum growth inhibition at 48 hours (one generation) | P. falciparum luciferase growth in erythrocytes, 48 h | Potency, µM (titrated, usually from 28.7 µM), for inactives: at the top dose activity change, negative = inhibition, usual class: inhibitors | 5.9% of 310,000 active | AID 504832; further: on the % scale 0 is the no-effect control and ±100 the full control effect
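Luminescence readout; reporter = integrated firefly luciferase in P. falciparum. RBC culture at 2% hematocrit, 0.1% parasitemia final, 37 C/5% CO2; decreased signal taken as growth inhibition.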
VACV Venus inh: vaccinia inhibition (Venus reporter) | Vaccinia virus Venus reporter expression, fluorescence | 0.46% of 330,000 active | Potency, µM (series often up to 36.5 µM), for the others: at the top dose activity change, negative = inhibition, actives largely listed as inhibitors; calls by dose curve; tested in A549 cells; further: on the % scale 0 is the no-effect control and ±100 the full control effect; nearly all actives have a fitted effect of over 30% in size
Pf growth 96h: P. falciparum growth inhibition at 96 hour, primary screen for plastid delayed-death inhibitors. Potency, µM (titrated, usually from 28.7 µM), for inactives: at the highest dose activity change, negative = inhibition, usual class: inhibitors. P. falciparum luciferase reporter growth, 96 h. 6.9% of 320,000 active; further: on the % scale 0 is the no-effect control and ±100 the full control effect
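Parasite growth measured via integrated firefly luciferase reporter in P. falciparum. Infected erythrocytes at 2% hematocrit, 0.05% parasitemia final were treated 96 hours at 37 C under 5% CO2, and luminescence was read.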
NS1 function inh: inhibitors of influenza NS1 protein function. Potency, µM (highest dose often 46.1 µM), inactives show top-dose activity, positive = more growth. 0.4% of 270,000 active. AID 2326; calls by dose curve; further: actives are rising curves; nearly all actives have a fitted effect of over 50% in size
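A cell-based growth assay was used: compounds that relieve NS1-induced slow growth of budding yeast raise OD600. Assay medium was yeast nitrogen base with ammonium sulphate and -URA supplement, pH 6.0, with 2% galactose.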
Vaccinia mCherry: vaccinia inhibition (mCherry reporter); Potency, µM (titrated, usually from 36.5 µM), for inactives: at the top dose activity change, negative = inhibition, usual class: inhibitors; 0.63% of 310,000 active; Vaccinia virus mCherry reporter infection, fluorescence; AID 720579; calls by dose curve; tested in A549 cells; further: on the % scale 0 is the no-effect control and ±100 the full control effect; nearly all actives have a fitted effect of over 35% in size
HCV inh: inhibitors of hepatitis C virus infection; AID 651820; Potency, µM (doses to about 41.8 µM), without a hit: at the highest dose activity change, negative = inhibition, usual class: inhibitors; Huh7.5.1 HCVcc-Cre infection, luciferase reporter, 44 h; 3.4% of 340,000 active; further: on the % scale 0 is the no-effect control and ±100 the full control effect
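After 44 h co-culture of compound, cells and HCVcc-Cre (~0.5 moi), substrate is added for 15 min at room temperature and luciferase measured over 15 sec. Cells were seeded at 1,000/well and pre-cultured 4 h.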
An asterisk follows results filed as active; i = inactive; ? = inconclusive; / = no result shown; [ ] = dose if it differs, or a comment. An excerpt weighted towards active compounds, which were near 11% of everything screened. Unless noted, the call rests on the fitted dose curve; in most records, active means well fitted inhibition curve with a large enough effect; inconclusive means small, poorly fitted or top-dose-only effect, or another doubt; inactive means no such curve, though single readings can be large or run the other way. Potency means the concentration at half of the fitted maximal effect.

SMILES	Pf growth 48h	VACV Venus inh	Pf growth 96h	NS1 function inh	Vaccinia mCherry	HCV inh
O=C(CSc1ncn[nH]1)NCCc1ccccc1	/	-15%	-1%	11%	-16%	5%
CC(=O)c1cccc(NC(=S)NC(=O)c2ccccc2Br)c1	13%	-10%	-9%	?	-16%	-7%
COc1cc2c(cc1OC)C(c1ccc(Br)cc1)CC(=O)N2 (configuration not stated)	8%	/	5.2µM*	-4%	/	-15%
Cc1ccc(C)c(-n2c(SCC(N)=O)nnc2-c2ccccn2)c1	-16%	-15%	12%	6%	i	11%
CCCCc1cc(=O)oc2cc(C)cc(OCC(=O)Nc3ccccn3)c12	4.1µM*	/	?	-11%	/	?
CC(=O)/C=C/c1ccccc1Oc1c(F)c(F)nc(F)c1F	?	/	9.3µM*	1%	/	-19%
CCCCNc1c(-c2ccc(-c3cccc(Cl)c3)cc2)nc2ccccn12	-90%	-28%	?	/	?	?
CCc1ccc(Nc2n[n+](-c3ccccc3)c(-c3cccc(C)c3)s2)cc1	?	-25%	8.3µM*	/	-10%	32µM*
Cc1cc(C)c2nc(N3CCCC(C(=O)NC4CCCC4)C3)sc2c1 (configuration not stated)	8%	-10%	5.2µM*	-3%	i	-27%
CCC12C(=O)C(CC)(C(c3ccccc3)=C1c1ccccc1)[C@@H]1C(=O)N(c3ccccc3)C(=O)C12 (some centres not stated)	2.1µM*	-11%	?	24%	-12%	14µM*
CC(NCC(=O)Nc1cc(S(=O)(=O)N2CCOCC2)ccc1N1CCOCC1)c1ccco1 (configuration not stated)	?	/	5.9µM*	/	/	-1%
Cc1cc(/C=N/NC(=O)CC#N)c(C)n1-c1ccc([N+](=O)[O-])cc1	-14%	0%	?	8%	i	-27%
CC(C(=O)NC1CC(C)(C)NC(C)(C)C1)c1ccc([N+](=O)[O-])cc1 (configuration not stated)	5%	-14%	?	/	-14%	7%
CC(NC(=O)NCC1CCCO1)(C(F)(F)F)C(F)(F)F (configuration not stated)	5%	-21%	/	12%	/	?
COc1ccc(C2CC(=O)Nc3c2c(=O)[nH]c2nc4ccccc4n32)cc1OC (configuration not stated)	/	-4%[7.34 µM]	/	/	1%[7.34 µM]	/
Cc1coc2cc3oc(=O)c(CCC(=O)NCCCn4ccnc4)c(C)c3cc12	-12%	-2%	10µM*	-13%	-3%	?
O/N=C(/CN(O)/C=C1/C=CC=N1)c1cccs1	18%	-9%	15µM*	-4%	-15%	3%
CCOC(=O)C1=C(O)/C(=C/c2ccc(OCC(=O)O)c(OCC)c2)SC1=Nc1ccc(C)cc1	?	4%	?	18%	-19%	4%
O=C(N/N=C/c1ccccc1O)C(=O)N1CCCCCC1	-16%	-27%	15%	-41%	7.9µM*	-17%
CCOC(=O)c1cnc2c(ccc3ccccc32)c1Nc1cccc(OC)c1	/	0%	/	/	-19%	/
COc1ccc(-c2nn3c(-c4ccccc4)nnc3s2)cc1	?	/	5%[5.75 µM]	-54%	/	?
NC1=NC2=C(CCCC2)C2(CCCCC2)S1	13µM*	/	213%	-10%	/	?
COC(=O)c1cccc(CN2C(=O)SC(Nc3ccc(Br)cc3)C2=O)c1 (configuration not stated)	/	-11%	/	/	-13%	/
CCc1ccc(C2=Nn3c(nnc3-c3cccs3)SC2)cc1	2.1µM*	/	1.9µM*	-54%	/	?
Cc1ccc(S(=O)(=O)N2CCN(Cc3cc(C(C)C)ccc3O)CC2)cc1	10µM*	/	10µM*	-33%	/	-10%
O=C1CCC(C(=O)Nc2ccc(Cl)cc2)N1 (configuration not stated)	2%	1%	5.2µM*	6%	-20%	-9%
Cn1ccnc1C1CCCCN1Cc1nc(-c2ccc(Cl)cc2)no1 (configuration not stated)	12µM*	/	?	-6%	/	21%
